PubChem BioAssay AID1203 (The Scripps Research Institute Molecular Screening Center, 2008)
In all, about 200,000 compounds went through this assay and about 80 (0.04%) were called active.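 The calls were made as follows: active = activation above the mean across all tested compounds plus 3 SD, cutoff set per campaign (cut at about 5.5% in these data); inactive = the rest.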 The sample as a whole holds a higher share of actives than the screen did.

Assay: Hsp70 transcriptional activators, primary screen, cell-based, HeLa, Hsp70 promoter luciferase, luminescence, 10 µM (AID 1203);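 also: 100% = MG132 at 30 µM as the positive control and 0% = DMSO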
Settings: HeLa Hsp70 promoter luciferase reporter, at 10 µM, active compounds read high, scaled: vehicle 0, proteasome-inhibitor control 100%

activation, inactive:
Cc1cc(NC(C)C)n2c(nc3ccccc32)c1C#N -0.27%, CN(C)c1ccc(C2Nc3ccccc3C(=O)N2NS(=O)(=O)c2ccccc2)cc1 (stereo unspecified) -0.44%, CN1C(=O)/C(=C/c2ccc(C(=O)NC3CCCC3)cc2)Oc2ccccc21 0.12%, N#C/C(=C/c1ccc(N2CCOCC2)o1)C(=O)N1CCOCC1 -0.09%, CCNc1nc(NC(C)C)nc(N2CC(=O)N(CC(=O)OCC)C2=N)n1 -0.19%, COc1ccccc1C(c1nnnn1CC1CCCO1)N1CCN(c2ccccc2)CC1 (stereo unspecified) -0.43%, CCSC1=NCCN1S(=O)(=O)c1ccc(F)cc1 -0.26%, NC(=O)C[C@@H]1NC(=O)CNC(=O)c2cc([N+](=O)[O-])cc(I)c2NCCC(C(N)=O)NC1=O (stereo partly specified) 0.03%, O=S(=O)(N1CCCCC1)N1CCNCC1 -0.19%, O=Cc1cn(Cc2ccccc2)nc1-c1cccnc1 -0.04%, Cc1ccc(CN2CCN(Cc3ccc4ncccc4c3)CC2CCO)cc1 (stereo unspecified) -0.4%, Cc1ccc(C(=O)/C=C/c2c(C)nn(-c3ccccc3)c2Cl)cc1 -0.32%, COc1cccc(-c2nn(-c3ccccc3)cc2/C=C(\C#N)C(=O)NCCCn2ccnc2)c1 -0.06%, O=C(CO/N=C/c1ccc(OC(F)F)cc1)NCc1ccc(F)cc1 0.12%, Cc1ccccc1N1C(=O)C(Oc2ccc(Cl)cc2)C1CNCC1CCCO1 (stereo unspecified) -0.08%, Cc1ccc(NC(=S)N(CCCN2CCCC2)Cc2cccn2Cc2ccc(Cl)cc2)cc1 0.2%, Cc1ccc(Cl)c(NC(=O)CN(C)CC(=O)Nc2ccc(F)c(F)c2F)c1Cl -0.39%, COCC(C)n1c(SCc2ccc(C(=O)OC)o2)nc2ccccc2c1=O (stereo unspecified) -0.28%, C=CCn1cc(C(=O)NCc2ccc(Cl)cc2)c(=O)c2cc(S(=O)(=O)N(CC)CC)ccc21 -0.11%, O=C(Cc1cc(=O)[nH][nH]1)N/N=C/c1ccccc1[N+](=O)[O-] -0.41%, CN(C)C(=O)N1CCNCC1 -0.1%, CCCC1CCC(=NNC(=S)NCCc2ccccc2)CC1 (stereo unspecified) -0.28%, CCc1cc2c(=O)c(-c3ccc(F)cc3)c(C(F)(F)F)oc2cc1OCC(=O)O -0.05%, Cc1cc(C(=O)NNC(=O)c2cccc(S(=O)(=O)N3CCOCC3)c2)c2ccccc2n1 -0.21%, COc1ccc(/C=N/N=C/c2c[nH]c(=O)c(C#N)c2Nc2ccccc2)cc1 -0.38%, CCC(C)(C(=O)Nc1ccccc1C)N(C(=O)CNC(C)=O)c1ccc(C)cc1 (stereo unspecified) -0.25%
